This is one part of a sample in which hits are shown more often than they occur.
ALR inh = inhibitors of human sulfhydryl oxidase ALR | actives 3.8% (n = 290,000) | purified ALR, DTT oxidation, H2O2 HRP-luminol luminescence | P55789 | inhibition, % (concentration not given with the values) | AID 485317;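 active = mean replicate inhibition above about 79%, with every replicate also reaching it, limit read from the data; inconclusive = only one of the two criteria met; inactive = mean below limit and not every replicate reaching it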
Target sequence (P55789 whole entry, looked up): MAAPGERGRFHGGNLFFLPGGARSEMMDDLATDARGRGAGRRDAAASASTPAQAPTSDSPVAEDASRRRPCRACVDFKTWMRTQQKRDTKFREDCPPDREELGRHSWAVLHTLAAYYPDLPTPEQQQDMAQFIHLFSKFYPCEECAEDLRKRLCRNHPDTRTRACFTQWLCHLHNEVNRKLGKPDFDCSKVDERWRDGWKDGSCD
ERp5 block = inhibitors of human ERp5 | ERp5 insulin aggregation, absorbance 650 nm, 90 min | inhibition, % at 9.99 µM | actives 0.05% (n = 350,000) | Q15084;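 active = mean replicate inhibition above about 25%, with every replicate also reaching it, limit read from the data, passing the limit was not always enough; inconclusive = only one of those two criteria met; inactive = neither criterion met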
ARNT-TACC3 inh = disruptors of human ARNT/TACC3 interaction | Q9Y6A5 | AlphaScreen His-ARNT PAS-B/GST-TACC3 binding, luminescence; TACC3 fragment carries E629A point mutation | inhibition, % at 9.99 µM | actives 0.66% (n = 390,000) | AID 623870;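 active = mean inhibition of replicates at least 50% and at least half of replicates each reaching 50%; inconclusive = half or more replicates reach 50% but mean below 50%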
PDI turbidity = blocks human protein disulfide isomerase activity; P07237; inhibition, % at 10 µM; PDI insulin aggregation turbidity, A650, 90 min; actives 0.052% (n = 350,000);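 active = mean inhibition across replicates of 30% or more, whatever share of single replicates reach that level; inconclusive = mean inhibition below 30% while every single replicate reaches 30%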
Target sequence (P07237 whole entry, looked up): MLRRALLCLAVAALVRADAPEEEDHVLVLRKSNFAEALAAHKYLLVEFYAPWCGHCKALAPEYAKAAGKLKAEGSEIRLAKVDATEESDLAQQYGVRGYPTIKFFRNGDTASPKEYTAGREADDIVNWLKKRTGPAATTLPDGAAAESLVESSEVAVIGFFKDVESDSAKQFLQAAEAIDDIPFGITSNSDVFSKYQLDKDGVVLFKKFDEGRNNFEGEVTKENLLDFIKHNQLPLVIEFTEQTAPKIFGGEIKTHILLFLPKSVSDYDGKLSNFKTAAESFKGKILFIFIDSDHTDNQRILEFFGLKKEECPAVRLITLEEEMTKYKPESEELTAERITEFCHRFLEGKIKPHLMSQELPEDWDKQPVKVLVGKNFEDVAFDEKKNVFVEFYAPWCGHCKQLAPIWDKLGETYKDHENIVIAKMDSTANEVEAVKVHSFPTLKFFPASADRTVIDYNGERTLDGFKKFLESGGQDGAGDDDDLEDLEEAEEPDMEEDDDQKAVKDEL
PglD inh = inhibitors of Campylobacter jejuni PglD acetyltransferase; actives 0.098% (n = 360,000); AID 602405; inhibition, % at 12.5 µM; purified PglD enzyme, DTNB colorimetric CoA detection; in the data active = inhibition above about 16%, passing the limit was not always enough; inconclusive = no clear call, values can overlap the other calls
NRP1-CendR mod = alters CendR peptide binding to human NRP-1. FAM-RPARPAR peptide binding to NRP-1, fluorescence polarization. inhibition, % at 25 µM. actives 0.85% (n = 360,000). AID 602438;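 active = inhibition or corrected inhibition above about 18%, plus a signal ratio from 0.5 to 1.5, limit read from the data, passing the limit was not always enough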
Of the large screens only hits and unclear results are named; the others gave an inactive call.

CCN(CC)c1ccc(/C=N/Nc2nc(C)cc(C)n2)cc1	ALR inh 98 (no result: ARNT-TACC3 inh)
Cc1ccc(-n2c(N)c(-c3nc4ccccc4n3C)sc2=S)cc1	none (no result: ERp5 block, PglD inh)
O=C(/C=C/c1ccc2c(c1)OCO2)Nc1c(C(=O)O)[nH]c2ccccc12	ALR inh 98
O=C(C[C@@H]1CC[C@@H]2[C@H](COC[C@H](O)CN2Cc2ccc(Cl)cc2)O1)Nc1nccs1	none (no result: ALR inh, PDI turbidity, NRP1-CendR mod)
CCOc1cccc(=O)c2c(C)n(-c3ccc(C(=O)O)cc3)c(C)c12	ALR inh 96
C[C@@H]1CCCCO[C@@H](CN(C)C(=O)CCCN(C)C)[C@@H](C)CN([C@H](C)CO)C(=O)c2cc(NC(=O)NC3CCCCC3)ccc2O1	none (no result: ALR inh, PDI turbidity, NRP1-CendR mod)
Cc1cc(SCc2ccccc2C)nc(=O)[nH]1	none
CC(=O)N(C[C@H]1N[C@H](CO)[C@@H]1c1ccc(-c2cccnc2)cc1)C1CCCC1	none (no result: ALR inh, PDI turbidity, NRP1-CendR mod)
C=CCn1c(CNc2ccc(C)cc2)nnc1SCC(=O)N/N=C/c1ccc(O)cc1O	none (no result: ALR inh, ERp5 block)
O=C(O)c1ccccc1Nc1ccccc1	ALR inh 99
O=C(O)c1ccc2c(c1)[C@@H]1C=CC[C@@H]1[C@H](c1ccccn1)N2	NRP1-CendR mod 32 (no result: ALR inh, ERp5 block)
Cc1ccc(S(=O)(=O)NC(CN2CCOCC2)=NCCNS(=O)(=O)c2ccccc2)cc1	NRP1-CendR mod 36 (no result: ERp5 block)
Cc1ccc(-n2ccnc2SCC(=O)O)c(C)c1	NRP1-CendR mod 31.0 (no result: ERp5 block, PglD inh)
O/N=C/c1cccn1-c1ccc(O)cc1	ALR inh 99 (no result: ERp5 block)
COc1ccc(OCCC(=O)OCC(=O)NCc2ccco2)cc1	none (no result: ERp5 block)
CC1(C)Cc2ccccc2-c2nnc(SCC(=O)N3CCN(c4ccccc4)CC3)n21	ALR inh 97 (no result: ERp5 block)
C[C@H](CO)N1C[C@H](C)[C@H](CN(C)C(=O)C2CC2)Oc2ncc(-c3ccc(C(=O)N(C)C)cc3)cc2C1=O	none (no result: ALR inh, PDI turbidity, NRP1-CendR mod)
OC[C@H]1[C@@H](c2ccc(C#CC3(O)CCCC3)cc2)[C@H]2CN(Cc3cccnc3)CCCCN21	none (no result: ALR inh, PDI turbidity, NRP1-CendR mod)
CN(C)c1ccc(/C=N/NC(=O)c2ccccc2Cl)cc1	ALR inh 98 (no result: ARNT-TACC3 inh)
COc1ccc(-c2csc(NC(CO)c3nc4ccccc4n3CCCO)n2)cc1 (stereo unspecified)	NRP1-CendR mod 26
C[C@H]1CN([C@@H](C)CO)C(=O)CCCn2nncc2CO[C@@H]1CN(C)S(=O)(=O)c1ccccc1F	none (no result: ALR inh, PDI turbidity, NRP1-CendR mod)
C[C@@H]1CCCCO[C@@H](CN(C)C(=O)Nc2ccccc2)[C@H](C)CN([C@@H](C)CO)C(=O)c2cc(NS(=O)(=O)c3ccc(Cl)cc3)ccc2O1	none (no result: ALR inh, PDI turbidity, NRP1-CendR mod)
O=C1C(c2ccccc2)=[N+]([O-])c2ccccc21	ALR inh 91.4, NRP1-CendR mod 30.4
CC1(C)OC(=O)C2(Cc3ccccc3N3CCCCC32)C(=O)O1 (stereo unspecified)	ALR inh 99 (no result: ERp5 block)
COc1cc([N+](=O)[O-])ccc1NC(=O)CSc1ccccn1	none (no result: ERp5 block, PglD inh)
COc1ccccc1NS(=O)(=O)c1cc(NC(=O)c2ccc3c(c2)OCCO3)ccc1C	NRP1-CendR mod 29.8 (no result: ERp5 block, PglD inh)
Cc1nnc(SCC(=O)Nc2ccc(N(C)C)cc2)n(N)c1=O	ALR inh 99
Cc1cc(NS(=O)(=O)c2ccccc2)cc(Cl)c1O	ALR inh 99 (no result: ERp5 block)
S=c1[nH]nc(-c2ccc3ccccc3n2)n1-c1ccc2c(c1)OCCO2	ALR inh 89.5 (no result: PglD inh)
CC(C)C1=CC(=Nc2ccc(S(N)(=O)=O)cc2)C=C(C(C)C)C1=O	ALR inh 99
O=C1NC(=Nc2ccc(Cl)cc2)/C(=C/c2ccco2)S1	ALR inh 87 (no result: PglD inh)
Fc1cnc(Cl)nc1N1CCN(c2ccccc2)CC1	ALR inh 98.8 (no result: PglD inh)
COc1cc(NC2c3ccccc3C(=O)N2c2ccc(C)cn2)cc(OC)c1OC (stereo unspecified)	none (no result: PDI turbidity)
CO[C@@H]1CN(C)C(=O)c2cc(NC(=O)c3cccc(F)c3)ccc2OC[C@H](C)NC[C@@H]1C	none (no result: ALR inh, ARNT-TACC3 inh, PDI turbidity, NRP1-CendR mod)
COC(=O)COc1ccc(S(=O)(=O)N2CCN(c3ccc(F)cc3)CC2)cc1	none
COc1ccc2[nH]c3c(NCCN4CCCCC4)ncnc3c2c1	none (no result: ERp5 block)
O=C(CCC1CCCCC1)Nc1ccccc1O	ALR inh 91 (no result: ERp5 block)
CSc1ccccc1C(=O)N1CCN(c2cccc(Cl)c2)CC1	NRP1-CendR mod 45.1 (no result: PglD inh)
CN(C)CC(=O)N1CC2(C1)[C@H](c1ccccc1)[C@H](CO)N2C(=O)C1CCC1	none (no result: ALR inh, ARNT-TACC3 inh, PDI turbidity, PglD inh, NRP1-CendR mod)
CCNC(=O)NC(=O)C(C)Sc1ccc2c(c1)OCCO2 (stereo unspecified)	ALR inh 98 (no result: ERp5 block)
CN(C)C(=O)c1cccc(-c2ccc3c(c2)[C@@H]2[C@@H](CCN2C(=O)C2CCC2)[C@H](CO)N3)c1	none (no result: ALR inh, ARNT-TACC3 inh, PDI turbidity, PglD inh, NRP1-CendR mod)
COc1ccc2c3c([nH]c2c1)[C@@H](CO)N(C(=O)CN1CCOCC1)CC31CCN(CC2CCCC2)CC1	none (no result: ALR inh, ARNT-TACC3 inh, PDI turbidity, PglD inh, NRP1-CendR mod)
CO[C@H]1CN(C)C(=O)c2ccc(NS(C)(=O)=O)cc2OC[C@H](C)N(CC2CC2)C[C@H]1C	none (no result: ALR inh, PDI turbidity, NRP1-CendR mod)
O=C(C[C@@H]1CC[C@@H]2[C@H](COC[C@H](O)CN2C(=O)c2ccc(F)cc2)O1)NCc1cccc(F)c1	none (no result: ALR inh, PDI turbidity, NRP1-CendR mod)
COc1cc(/C=C/CN2CCN(CCC(C)C)C(CCO)C2)ccc1O (stereo unspecified)	ALR inh 94 (no result: PglD inh)
Cc1cc(C)n2nc(SCC(=O)Nc3ccc(F)cc3)nc2n1	none (no result: ARNT-TACC3 inh, PDI turbidity)
COc1ccc(-c2ccc3c(c2)[C@@H]2[C@@H](CCN2S(=O)(=O)c2ccccc2C)[C@H](CO)N3)cc1	none (no result: ALR inh, PDI turbidity, NRP1-CendR mod)
CN(C)c1ccc(NC(=O)C2CCCN(S(=O)(=O)c3ccccc3)C2)cc1 (stereo unspecified)	ALR inh 100 (no result: PglD inh)
O=C(CCC1CCCCC1)NCCN1C2=NC[C@H](Cc3ccc(O)cc3)N2C[C@H]1Cc1ccc(O)cc1	PDI turbidity 34
O=C(OCC#CCSc1nnc(-c2cccc3ccccc23)o1)c1cccs1	none (no result: ALR inh, ERp5 block)
CCN1[C@@H]2Cn3c(ccc(C4=CCCCC4)c3=O)[C@H]1[C@@H](C(=O)NC1Cc3ccccc3C1)[C@@H]2CO	none (no result: ALR inh, ARNT-TACC3 inh, PDI turbidity, PglD inh, NRP1-CendR mod)
CCN(CC)CCC(c1ccc(OC)cc1)c1c(O)cc(OC)cc1OC (stereo unspecified)	none (no result: ALR inh)
C/C=C/c1ccc([C@H]2[C@H]3CN(S(=O)(=O)c4cccs4)CCCCN3[C@H]2CO)cc1	none (no result: ALR inh, PDI turbidity, NRP1-CendR mod)
Cc1cc(C)n2nc(SCC(=O)Nc3ccc(O)cc3)nc2n1	ALR inh 99
CC(C)(C)Nc1nc(Cl)nc(Nc2ccccc2)n1	ALR inh 98.1
